From PubChem BioAssay (NCATS)
Results filed as inconclusive are left out. The source made the active and inactive calls.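 The calls were made as follows, unless noted: active = calcium activation more than 3 SD above the typical response in the agonist read; inactive = the rest.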

What follows are compounds tested against ATPase family AAA domain-containing protein 5 (Homo sapiens) (UniProt Q96QE3) (assay: Validation screen for small molecules that inhibit ELG1-dependent DNA repair in human embryonic kidney (HEK293T) cells expressing luciferase-tagged ELG1 (AID 493107; active = well fitted inhibition curve with a large enough effect; also: nearly all actives have a fitted effect of over 70% in size; also: potency is read from the fitted curve at half-maximal effect;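 as to activity change, negative = decrease: cells co-treated with the DNA-damaging agent 5-fluorouridine alongside compound; % is scaled to controls: 0 for no effect and ±100 for the full control effect; inhibitors lower the ELG1-luciferase luminescence signal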)). Conditions: HEK293T ELG1-luciferase level, luminescence, 5-fluorouridine co-treatment, 16 h; series mostly up to 46.1 µM; activity change, negative = decrease: at the top concentration.
ATPase family AAA domain-containing protein 5 (Homo sapiens), sequence (Q96QE3 whole entry, looked up, the tested form may be a part): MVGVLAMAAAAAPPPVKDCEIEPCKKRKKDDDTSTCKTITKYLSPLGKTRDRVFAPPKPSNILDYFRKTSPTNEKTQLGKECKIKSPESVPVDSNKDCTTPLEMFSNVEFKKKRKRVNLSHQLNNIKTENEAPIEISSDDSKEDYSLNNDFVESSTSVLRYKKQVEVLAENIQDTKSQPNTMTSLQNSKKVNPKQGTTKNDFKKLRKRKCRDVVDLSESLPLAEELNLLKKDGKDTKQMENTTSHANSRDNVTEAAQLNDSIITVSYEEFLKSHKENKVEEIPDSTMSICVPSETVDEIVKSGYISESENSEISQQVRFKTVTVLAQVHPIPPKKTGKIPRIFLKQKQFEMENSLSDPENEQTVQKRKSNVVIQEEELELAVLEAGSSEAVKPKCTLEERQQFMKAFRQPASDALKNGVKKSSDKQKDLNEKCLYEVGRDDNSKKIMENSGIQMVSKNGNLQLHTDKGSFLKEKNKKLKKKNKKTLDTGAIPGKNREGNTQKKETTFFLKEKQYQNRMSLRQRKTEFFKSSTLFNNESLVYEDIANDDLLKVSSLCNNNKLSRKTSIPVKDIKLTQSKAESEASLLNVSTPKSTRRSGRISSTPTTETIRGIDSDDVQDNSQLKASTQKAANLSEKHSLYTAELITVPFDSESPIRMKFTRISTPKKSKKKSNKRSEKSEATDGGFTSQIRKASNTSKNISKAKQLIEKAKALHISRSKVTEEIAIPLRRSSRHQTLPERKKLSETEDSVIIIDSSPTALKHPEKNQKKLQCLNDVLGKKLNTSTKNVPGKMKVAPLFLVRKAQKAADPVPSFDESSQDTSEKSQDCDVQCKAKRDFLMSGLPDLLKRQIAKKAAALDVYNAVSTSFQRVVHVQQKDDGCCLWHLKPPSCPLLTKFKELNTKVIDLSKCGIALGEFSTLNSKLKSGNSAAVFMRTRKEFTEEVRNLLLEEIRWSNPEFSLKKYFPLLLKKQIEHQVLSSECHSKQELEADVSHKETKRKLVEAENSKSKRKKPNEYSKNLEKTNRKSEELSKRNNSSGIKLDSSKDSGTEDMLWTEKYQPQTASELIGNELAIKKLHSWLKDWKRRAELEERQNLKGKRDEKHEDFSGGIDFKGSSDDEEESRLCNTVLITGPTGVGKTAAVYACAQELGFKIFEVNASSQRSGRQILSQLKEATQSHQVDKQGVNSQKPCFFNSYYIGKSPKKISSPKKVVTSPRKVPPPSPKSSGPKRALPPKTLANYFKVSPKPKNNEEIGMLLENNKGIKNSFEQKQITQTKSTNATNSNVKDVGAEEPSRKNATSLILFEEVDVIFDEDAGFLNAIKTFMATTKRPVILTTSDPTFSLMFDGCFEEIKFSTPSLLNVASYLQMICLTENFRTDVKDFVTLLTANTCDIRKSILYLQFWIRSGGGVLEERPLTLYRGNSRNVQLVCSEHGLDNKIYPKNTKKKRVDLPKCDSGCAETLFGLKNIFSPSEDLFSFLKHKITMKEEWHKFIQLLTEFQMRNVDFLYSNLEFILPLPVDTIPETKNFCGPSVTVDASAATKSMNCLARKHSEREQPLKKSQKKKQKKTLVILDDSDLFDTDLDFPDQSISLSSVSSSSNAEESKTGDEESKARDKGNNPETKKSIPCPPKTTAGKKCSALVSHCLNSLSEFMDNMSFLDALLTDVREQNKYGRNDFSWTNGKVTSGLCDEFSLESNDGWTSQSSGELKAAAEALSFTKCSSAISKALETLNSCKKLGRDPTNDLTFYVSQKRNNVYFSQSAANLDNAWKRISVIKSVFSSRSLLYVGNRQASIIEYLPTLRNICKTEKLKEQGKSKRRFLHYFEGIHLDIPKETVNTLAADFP
Procedure, shortened: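 HEK293T cells expressing luciferase-tagged ELG1 were co-treated with 5-fluorouridine and compound or DMSO for 16 hr at 37 °C, 5% CO2. Luciferase activity was then read with ONE-Glo after 30 min at room temperature; suppressed signal indicates blocked ELG1 function.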
With `CC1OC1P(=O)(O)O` (configuration not stated) the “activity change, negative = decrease” value was 22.2% (inactive).
With `CCCCC/C=C\CC(O)/C=C/c1cccc(CC(O)CCCCO)n1` (configuration not stated) the “activity change, negative = decrease” value was 2.84% (inactive).
`O=c1[nH]c2cc([N+](=O)[O-])c([N+](=O)[O-])cc2[nH]c1=O` was tested, and the “activity change, negative = decrease” value was 0.474% (inactive).
In the case of `CN(C)c1nc2c(Br)c(Br)c(Br)c(Br)c2[nH]1`, the Potency is reported as 1460 nM (active).
`NCCNC(=O)c1ncsc1-c1cccc(F)c1` was tested, and the “activity change, negative = decrease” value was 1.49% (inactive).
With `CCCCCCCCCCCCCCCC(=O)OC(CC(=O)O)C[N+](C)(C)C` (configuration not stated) the “activity change, negative = decrease” value was 10.8% (inactive).
With `C[N+](C)(CCCCCC[N+](C)(C)CCCN1C(=O)c2cccc3cccc(c23)C1=O)CCCN1C(=O)c2cccc3cccc(c23)C1=O` the “activity change, negative = decrease” value was 35.3% (inactive).
With `NCCSSCCN` the “activity change, negative = decrease” value was 2.22% (inactive).
For `CN(C)C(N)=NCCC[C@H](N)C(=O)O`, the “activity change, negative = decrease” value was -16.6% (inactive).
For `Fc1ccc(C(OCCCc2cnc[nH]2)c2ccc(F)cc2)cc1`, the “activity change, negative = decrease” value was -8.48% (inactive).
In the case of `O=C(O)c1cc(=O)c2c(Cl)cc(Cl)cc2[nH]1`, the “activity change, negative = decrease” value is reported as -7.58% (inactive).
In the case of `CN(C)CCC(c1ccc(Cl)cc1)c1ccccn1` (configuration not stated), the “activity change, negative = decrease” value is reported as 8.64% (inactive).

The compounds below were run against Thyrotropin-releasing hormone receptor (Homo sapiens) (UniProt P34981) (assay: qHTS for Small Molecule Agonists and Allosteric Enhancers of Human TRH Receptor: Validation Screen for Agonists (AID 493127;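 also: intracellular calcium rise by fluo-8 fluorescence before TRH EC20 addition; 0% is about no effect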)). Conditions: TRH receptor agonist cell assay; at 2 µM; hits give high values.
Thyrotropin-releasing hormone receptor (Homo sapiens), sequence (P34981 whole entry, looked up): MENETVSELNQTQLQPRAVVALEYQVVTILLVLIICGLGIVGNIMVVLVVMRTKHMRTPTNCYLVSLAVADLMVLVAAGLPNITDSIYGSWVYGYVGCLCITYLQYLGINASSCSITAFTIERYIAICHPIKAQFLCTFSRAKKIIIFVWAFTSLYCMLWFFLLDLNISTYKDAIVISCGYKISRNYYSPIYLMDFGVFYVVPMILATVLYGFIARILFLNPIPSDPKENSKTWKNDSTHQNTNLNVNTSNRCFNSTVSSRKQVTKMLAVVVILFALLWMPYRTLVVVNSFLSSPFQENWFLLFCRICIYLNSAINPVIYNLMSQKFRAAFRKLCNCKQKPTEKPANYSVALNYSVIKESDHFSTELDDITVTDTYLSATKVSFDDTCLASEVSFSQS
Procedure, shortened: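 TRHR-expressing cells were plated overnight in serum-containing medium, then loaded with fluo-8 calcium dye at room temperature for 30 min–1.5 h. After a 10 s baseline, compound was pin-transferred and calcium fluorescence (ex 480/em 530) read kinetically for agonist response.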
With `O=C(O)/C=C/C(O)c1ccc(Cl)cc1` (configuration not stated) the activation was 0.125% (inactive).
`C[C@@H](CN1CCC(Cc2ccccc2)CC1)[C@@H](O)c1ccc(O)cc1` was tested, and the activation was 2.75% (inactive).
With `NC(=O)C(=O)O` the activation was 1% (inactive).
`CNCC[C@H](Oc1ccc(C(F)(F)F)cc1)c1ccccc1` was tested, and the activation was 14.1% (inactive).
`CC(=O)SCC[N+](C)(C)C` was tested, and the activation was 0.875% (inactive).
For `CN1[C@@H](CC(=O)c2ccccc2)CCC[C@H]1C[C@H](O)c1ccccc1`, the activation was 0.5% (inactive).
`CN1C2CCC1CC(OC(=O)C(O)c1ccccc1)C2` (configuration not stated) was tested, and the activation was 1.19% (inactive).
With `Cc1ccc(C(=O)O[C@H](C(=O)O)[C@@H](OC(=O)c2ccc(C)cc2)C(=O)O)cc1` (tested in a mixture with another compound) the activation was 1.25% (inactive).
`O=Nc1ccc2oc(=O)ccc2c1` was tested, and the activation was -0.5% (inactive).
For `N=C(N)SCCc1ccc(CCSC(=N)N)cc1`, the activation was 1.12% (inactive).
`C=CC(N)CCC(=O)O` (configuration not stated) was tested, and the activation was -0.0625% (inactive).
`CCCCCCCCCCCCCCCCCCNC(=O)OCC(COP(=O)([O-])OCC[n+]1ccsc1)OC` (configuration not stated) was tested, and the activation was 0.875% (inactive).
For `COc1cccc(OC)c1OCCNCC1COc2ccccc2O1` (configuration not stated), the activation was -3.69% (inactive).
For `CC(C)NC[C@H](O)COc1cccc2[nH]ccc12`, the activation was 1.12% (inactive).
`NC(CCCP(=O)(O)O)C(=O)O` (configuration not stated) was tested, and the activation was 0.562% (inactive).
For `Cc1ccccc1CNc1ncnc2c1ncn2C1OC(CO)C(O)C1O` (configuration not stated), the activation was 1.31% (inactive).
In the case of `O=C(O)c1cc(=O)c2ccccc2[nH]1`, the activation is reported as 0.125% (inactive).
With `O=C(O)CC[C@@H](C(=O)O)N1C(=O)c2ccccc2C1=O` the activation was 0.125% (inactive).
With `CC(C)(C=O)Cc1cc(C(C)(C)C)c(O)c(C(C)(C)C)c1` the activation was -9.5% (inactive).
In the case of `CCCCC/C=C\CC(O)/C=C/c1cccc(CC(O)CCCCO)n1` (configuration not stated), the activation is reported as -2.94% (inactive).
For `O=c1[nH]c2cc([N+](=O)[O-])c([N+](=O)[O-])cc2[nH]c1=O`, the activation was 1.31% (inactive).
With `CN(C)c1nc2c(Br)c(Br)c(Br)c(Br)c2[nH]1` the activation was 5.88% (inactive).
For `NCCNC(=O)c1ncsc1-c1cccc(F)c1`, the activation was -2.38% (inactive).
For `CCCCCCCCCCCCCCCC(=O)OC(CC(=O)O)C[N+](C)(C)C` (configuration not stated), the activation was 1.06% (inactive).
`C[N+](C)(CCCCCC[N+](C)(C)CCCN1C(=O)c2cccc3cccc(c23)C1=O)CCCN1C(=O)c2cccc3cccc(c23)C1=O` was tested, and the activation was -0.188% (inactive).
For `NCCSSCCN`, the activation was -0.375% (inactive).
With `CN(C)C(N)=NCCC[C@H](N)C(=O)O` the activation was 0.188% (inactive).
For `Fc1ccc(C(OCCCc2cnc[nH]2)c2ccc(F)cc2)cc1`, the activation was -5.06% (inactive).
`O=C(O)c1cc(=O)c2c(Cl)cc(Cl)cc2[nH]1` was tested, and the activation was 1.56% (inactive).
In the case of `CN(C)CCC(c1ccc(Cl)cc1)c1ccccn1` (configuration not stated), the activation is reported as 1.12% (inactive).
